Screening results from PubChem.
Sampled rows, rich in hits. Any-hit rate of the full collection: about 6.2%.
HCMV antiviral: inhibitors of human cytomegalovirus. HFF cells, HCMV-luciferase reporter, 72 h; hits give low values. activity change, negative = inhibition, % at 57.5 µM. 4.5% of 410,000 active. AID 1259415; in the data active means activity change below about -60%; inconclusive means no clear call, values can overlap the other calls; inactive means above about -39%
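HFF cells seeded 16 h at 37C, treated with compounds, infected with luciferase-reporter HCMV at MOI 1 PFU/cell; luciferase read at 72 h post infection, normalized to buffer-only and Salinomycin controls.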
FMDV inh: blocks foot and mouth disease virus; FMDV antiviral cell-based qHTS; Potency, µM (series often up to 57.9 µM), inactives show at the highest dose activity change, negative = inhibition, most hits filed as inhibitors; 1.2% of 410,000 active; AID 1159524; calls by dose curve; tested in HEK293T cells; further: read-out not given here; potency means the concentration at half of the fitted maximal effect; nearly all actives have a fitted effect of over 45% in size
Marburg entry inh: Marburg virus entry inhibition; AID 540276; Marburg virus pseudotyped entry inhibition, cell reporter; Potency, µM (doses to about 37.8 µM), without a hit: top-dose activity change, negative = inhibition, hits mostly inhibitors; 1.8% of 300,000 active; calls by dose curve; tested in HEK293 cells; further: potency means the concentration at half of the fitted maximal effect
Lassa entry inh: inhibitors of Lassa virus binding or cell entry | Lassa virus pseudotype entry inhibition, cell reporter | Potency, µM (top dose mostly 37.9 µM), for inactives: top-dose activity change, negative = inhibition, actives largely listed as inhibitors | 1.2% of 300,000 active; calls by dose curve; tested in HEK293 cells; further: potency means the concentration at half of the fitted maximal effect; nearly all actives have a fitted effect of over 50% in size
Starred values were filed as active, the others as inactive; ? = inconclusive; . = not tested or not shown; ! = not confirmed by another sample; [ ] = another dose, or the depositor's remark. On the % scale 0 is the no-effect control and ±100 the full control effect.

SMILES	HCMV antiviral	FMDV inh	Marburg entry inh	Lassa entry inh
COc1cc(C=O)cc(Cl)c1OC(=O)N1CCOCC1	49	1%	1%[46.1 µM]	11%[46.1 µM]
O=C(CSc1nc2ccccc2n1-c1ccccc1)Nc1ncc(Cl)cc1Cl	?	-7%	1.1µM*	2.5µM*
CCOC(=O)c1cc(OC(=O)c2cccc(F)c2)n(-c2ccccc2)n1	8	12%	?	-16%[46.1 µM]
Cc1ccc2c(Cl)cc(Cl)c(OCC(=O)Nc3cccc(S(=O)(=O)N(C)C)c3)c2n1	28	?	0%	-11%
O=C(NCCCN1CCOCC1)C(=O)NCC1OCCN1S(=O)(=O)c1ccc(F)cc1 (stereo unspecified)	-1	-8%	-6%	-2%
CCc1ccc(CNC(=O)c2sc3ncnc(N(C)C4CCCCC4)c3c2C)cc1	-11	-12%	.	-29%[46.1 µM]
CCc1ccc(NC(=O)COc2ccc(F)cc2C(=O)c2cnn(-c3ccccc3)c2)cc1	-102*	10%	?	-27%
Cc1ccccc1C(=O)N1CCC(C(=O)N2CCN(Cc3ccc4c(c3)OCO4)CC2)CC1	-102*	?	-16%	11%
Cn1ccc(C(=O)NCC2CCC3(CCN(Cc4cc(F)cc(F)c4)CC3)O2)n1 (stereo unspecified)	.	-1%	.	.
COC(=O)c1ccccc1NC(=O)c1nc(-c2ccc(C)cc2)n2c1CCCCC2	15	-27%	.	?
CCCOc1ccc(/C=C/c2[nH]c(=O)[nH]c(=O)c2[N+](=O)[O-])cc1OCC	0	?	5%[46.1 µM]	-4%
COc1ccc(-n2c(SCC(=O)Nc3ccc(C(N)=O)cc3)nc3ccccc3c2=O)cc1OC	150	-3%	-25%[46.1 µM]	4%[46.1 µM]
CC1(C)CC(=O)C2=C(C1)N=c1s/c(=C/c3ccc(F)c(F)c3)c(=O)n1C2c1ccc(F)cc1 (stereo unspecified)	-7	?	-24%	5%
CCOC(=O)Cc1nnc(Nc2ccc(C)cc2C)c2ccccc12	-60*	?	5%	-16%
CCN1CCS/C1=C/C=C/C1=[N+](CC)CCS1	.	?	2.5µM*	?
COc1ccc(C(=O)CC(Nc2ccc([N+](=O)[O-])cc2)c2ccc(Cl)cc2)cc1 (stereo unspecified)	-88*	-16%	?	?
O=C(CCc1ccccc1)NCc1ccncc1	32	-5%	.	.
CCn1c(=O)c(C(=O)Nc2ncccc2O)c(O)c2ccccc21	54	-24%	?	25%
COc1cc2sc3ccc(-c4ccc(CN5CCOCC5)cc4)cc3c(=O)c2cc1OC	?	32µM*	.	.
COc1ccc(-n2nnnc2C(c2cccc(OC)c2OC)N2CCC(n3c(=O)[nH]c4ccccc43)CC2)cc1 (stereo unspecified)	-35	?	.	.
COC(=O)C1=C(c2ccc3ccccc3c2)C[C@@H]2CC[C@H]1N2C(=O)NC(C)C	-63*	-3%	.	.
c1cn2cc(-c3ccc4c(c3)OCO4)nc2s1	31	-2%	?	10µM*
CCC[C@H](N[C@@H](CCC)[C@H](O)c1ccccc1)[C@H](O)c1ccccc1	?	-7%	8.9µM*	-28%[46.1 µM]
COc1ccc(-c2coc3c(CN4CCCCC4C)c(O)ccc3c2=O)cc1 (stereo unspecified)	?	0%	.	.
CCCCCn1c(=O)c(C(=O)NCc2ccncc2)c(O)c2ccccc21	-88*	-14%	?	?
SMILES	HCMV antiviral	FMDV inh	Marburg entry inh	Lassa entry inh
CCOc1ccc(OCC)c(NC(=O)C2CCN(c3nnc(-n4cccc4)s3)CC2)c1	0	0%	.	20%[46.1 µM]
CC(Oc1ccccc1)C(=O)Nc1nnc(S(=O)(=O)N2CCCCCC2)s1 (stereo unspecified)	-69*!	-9%	.	-4%[46.1 µM]
CC(=O)Nc1ccc(C2=NNC(=Nc3ccc(S(=O)(=O)N4CCOCC4)cc3)SC2)cc1	-36	-9%	11µM*	?
Cc1ccc(Cl)cc1-n1c(=O)c2sc3ccccc3c2n(CC(=O)NC2CCCC2)c1=O	-14	-14%	?	10%[46.1 µM]
COc1ccc(N(Cc2ccccc2)C(=O)c2nc(S(C)(=O)=O)ncc2Cl)cc1	-101*	18µM*	2%[46.1 µM]	?
Cc1ccc(S(=O)(=O)N2CCOCC2)cc1NC(=O)c1cc2ccccc2oc1=O	-101*	-2%	12%[46.1 µM]	7%[46.1 µM]
Cc1ccc(OCc2cc(C(=O)N(C)CCc3ccccn3)no2)cc1C	-4	6%	.	.
COc1cc(NC(=S)NC2CC2)c(OC)cc1Cl	-81*	-1%	0%	-3%
Cc1cc(C(=O)Nc2cccc(-c3nc(CNC(=O)c4sc(C)nc4C)c(C)o3)c2)c(C)o1	.	-1%	.	.
CCN1CCS/C1=C\C=C\C1=[N+](CC)CCS1	-104*	?	2.5µM*	.
N#Cc1c(NC(=O)CSc2nnc(-c3ccccc3)o2)sc2c1CCCC2	24	21%	?	-19%
COc1cc(-n2nc(C)c3c2OC(N)=C(C#N)C3c2ccccc2)c(Cl)c(Br)c1O (stereo unspecified)	.	22µM*	-54%	0%
COc1ccc(C(=O)Nn2c(SCc3cccc([N+](=O)[O-])c3)nc3ccccc3c2=O)cc1	-70*	?	8.9µM*	3.3µM*
c1ccc(CN=C2NN=C(c3ccccc3)CS2)cc1	-30	16%	?	-21%
Cc1ccc(S(=O)(=O)N2CCN(CCc3ccccc3)CC2)c(C)c1	-65*	?	?	-5%
CCOc1ccccc1NC(=O)C(=O)c1cc(C)n(-c2cccc(C)c2C)c1C	-7	-7%	?	0%[46.1 µM]
COc1ccc(C(=O)/C=C2/C(=O)Nc3ccccc32)cc1	-13	3.2µM*	.	.
Cc1ccc(-c2nn3c(=O)cc(CN4CCN(C(=O)c5ccc(C(C)(C)C)cc5)CC4)nc3s2)cc1	2	-14%	.	0%[46.1 µM]
CCc1nc2c(OCCOc3ccc(F)cc3)cccn2c1N(C)C(=O)c1ccc(C)cc1	-1	-25%	.	.
CC(=O)c1ccc(NC(=O)c2ccc(-c3ccc(Cl)cc3)o2)cc1	13	18%	.	-1%[46.1 µM]
CN=C1SC(CC(=O)NCCc2ccc(OC)c(OC)c2)C(=O)N1C (stereo unspecified)	-64*!	-3%	?	7%[46.1 µM]
Cc1cccc(C)c1NC(=O)C(C(C)C)N1C(=O)C(=O)c2ccccc21 (stereo unspecified)	33	.	.	.
COc1ccc(-n2c(C)cc(C(=O)COC(=O)Cc3n[nH]c(=O)c4ccccc34)c2C)cc1	?	28µM*	?	?
O=C(O)CNS(=O)(=O)c1ccc(-c2ccccc2)cc1	.	.	1%	.
CC(C)Oc1ccc(Nc2cc3c(cn2)cc(-c2cccnc2)n3C)cc1	-6	.	.	.
SMILES	HCMV antiviral	FMDV inh	Marburg entry inh	Lassa entry inh
CC1CC(=O)C(C(C2=C(O)CC(C)CC2=O)c2ccccc2)=C(O)C1 (stereo unspecified)	?	-20%	-5%	-4%
CCOc1cccc(C(=O)NC(=S)Nc2ccc(Cl)cc2C(=O)O)c1	-60*	-17%	-17%[14.2 µM]	-14%
CN(C)CCNC(=O)c1cccc(-c2cnc3c(NC=O)cc(-c4cccs4)cn23)c1	-87*	13%	.	.
Cc1cc(Nc2cccc([N+](=O)[O-])c2)n2c(nc3ccccc32)c1C#N	-100*	?	3.2µM*	6.3µM*
CCOC(=O)COc1ccc(Br)cc1/C=C/c1[nH]c(=O)[nH]c(=O)c1[N+](=O)[O-]	-25	28µM*	?	?
Cc1oc2c(Cl)c(Cl)c(O)c(CN(C)C)c2c1C(=O)c1ccc(Cl)cc1	-69*	?	.	.
CCOC(=O)c1c(NC(=S)N2CCN(C)CC2)sc2c1CCN(C(=O)OCC)C2	-99*	-19%	?	-16%[46.1 µM]
CN1CCN(C(=O)CN(c2ccccc2)S(=O)(=O)N(C)C)CC1	?	1%	?	?
